Laboratory results reported in the supplement of paper PMC8728848.
Many of the other results were omitted from the sample, so the strongest signals are more common in it than they were.

Tests used:
Assay in all cases: glycan array binding signal (z-score within array); higher = stronger binding
Details in all cases: glycan notation: IUPAC condensed, linker removed
[1] = target: Fuc(a1-2)Gal(b1-3)GlcNAc(b1-2)Man(a1-3)[Fuc(a1-2)Gal(b1-3)GlcNAc(b1-2)Man(a1-6)]Man(b1-4)GlcNAc(b1-4)[Fuc(a1-6)]GlcNAc
How it was run: (§1)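 The Consortium for Functional Glycomics database supplied 3228 glycan arrays, of which those lacking an available protein sequence were dropped. The binding signal, a within-array Z-score, was averaged across arrays of the same protein sequence and across linkers. Negative scores can be read as non-binding.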

[2] = target: Fuc(a1-2)Gal(b1-4)[Fuc(a1-3)]GlcNAc
How it was run: as §1

[3] = target: Fuc(a1-2)Gal(b1-4)[Fuc(a1-3)]GlcNAc(b1-2)Man(a1-3)[Fuc(a1-2)Gal(b1-4)[Fuc(a1-3)]GlcNAc(b1-2)Man(a1-6)]Man(b1-4)GlcNAc(b1-4)[Fuc(a1-6)]GlcNAc
How it was run: as §1

Fuc(a1-2)[Gal(a1-3)]Gal = target: Fuc(a1-2)[Gal(a1-3)]Gal
How it was run: as §1

[4] = target: Fuc(a1-2)[GalNAc(a1-3)]Gal(b1-3)GlcNAc(b1-2)Man(a1-3)[Fuc(a1-2)[GalNAc(a1-3)]Gal(b1-3)GlcNAc(b1-2)Man(a1-6)]Man(b1-4)GlcNAc(b1-4)GlcNAc
How it was run: as §1

[5] = target: Fuc(a1-2)[GalNAc(a1-3)]Gal(b1-3)GlcNAc(b1-2)Man(a1-3)[Fuc(a1-2)[GalNAc(a1-3)]Gal(b1-3)GlcNAc(b1-2)Man(a1-6)]Man(b1-4)GlcNAc(b1-4)[Fuc(a1-6)]GlcNAc
How it was run: as §1

[6] = target: Fuc(a1-2)[GalNAc(a1-3)]Gal(b1-3)GlcNAc(b1-6)GalNAc
How it was run: as §1

[7] = target: Fuc(a1-3)[Gal(b1-4)]GlcNAc6S
How it was run: as §1

[8] = target: Gal(a1-3)Gal(b1-3)GlcNAc(b1-2)Man
How it was run: as §1

[9] = target: Gal(a1-4)Gal(b1-4)GlcNAc(b1-2)Man(a1-3)[Gal(a1-4)Gal(b1-4)GlcNAc(b1-2)Man(a1-6)]Man(b1-4)GlcNAc(b1-4)GlcNAc
How it was run: as §1

Gal(b1-3)Gal = target: Gal(b1-3)Gal
How it was run: as §1

[10] = target: Gal(b1-3)GlcNAc(b1-2)Man(a1-3)[Gal(b1-3)GlcNAc(b1-2)Man(a1-6)]Man(b1-4)GlcNAc(b1-4)[Fuc(a1-6)]GlcNAc
How it was run: as §1

[11] = target: Gal(b1-3)GlcNAc(b1-2)Man(a1-3)[GlcNAc(b1-4)][Gal(b1-3)GlcNAc(b1-2)Man(a1-6)]Man(b1-4)GlcNAc(b1-4)GlcNAc
How it was run: as §1

[12] = target: Gal(b1-4)GalNAc(a1-3)[Fuc(a1-2)]Gal(b1-4)GlcNAc
How it was run: as §1

Gal(b1-4)GlcNAc(b1-2)Man = target: Gal(b1-4)GlcNAc(b1-2)Man
How it was run: as §1

[13] = target: Gal(b1-4)GlcNAc(b1-2)Man(a1-3)[GlcNAc(b1-2)Man(a1-6)]Man(b1-4)GlcNAc(b1-4)GlcNAc
How it was run: as §1

[14] = target: Gal(b1-4)GlcNAc(b1-2)[Gal(b1-4)GlcNAc(b1-4)]Man(a1-3)[Gal(b1-4)GlcNAc(b1-2)Man(a1-6)]Man(b1-4)GlcNAc(b1-4)GlcNAc
How it was run: as §1

[15] = target: Gal(b1-4)GlcNAc(b1-3)Gal(b1-4)GlcNAc(b1-2)Man(a1-3)[Gal(b1-4)GlcNAc(b1-3)Gal(b1-4)GlcNAc(b1-2)Man(a1-6)]Man(b1-4)GlcNAc(b1-4)[Fuc(a1-6)]GlcNAc
How it was run: as §1

[16] = target: Gal(b1-4)GlcNAc(b1-3)Gal(b1-4)GlcNAc(b1-3)Gal(b1-4)GlcNAc(b1-3)Gal(b1-4)GlcNAc(b1-2)Man(a1-3)[Gal(b1-4)GlcNAc(b1-3)Gal(b1-4)GlcNAc(b1-3)Gal(b1-4)GlcNAc(b1-3)Gal(b1-4)GlcNAc(b1-2)Man(a1-6)]Man(b1-4)GlcNAc(b1-4)[Fuc(a1-6)]GlcNAc
How it was run: as §1

[17] = target: Gal(b1-4)GlcNAc(b1-3)Gal(b1-4)GlcNAc(b1-3)Gal(b1-4)GlcNAc(b1-3)Gal(b1-4)GlcNAc(b1-3)Gal(b1-4)GlcNAc(b1-2)Man(a1-3)[Gal(b1-4)GlcNAc(b1-3)Gal(b1-4)GlcNAc(b1-3)Gal(b1-4)GlcNAc(b1-3)Gal(b1-4)GlcNAc(b1-3)Gal(b1-4)GlcNAc(b1-2)Man(a1-6)]Man(b1-4)GlcNAc(b1-4)[Fuc(a1-6)]GlcNAc
How it was run: as §1

[18] = target: Gal(b1-4)GlcNAc(b1-6)GalNAc
How it was run: as §1

Gal3S(b1-3)GalNAc = target: Gal3S(b1-3)GalNAc
How it was run: as §1

Gal3S(b1-3)GlcNAc = target: Gal3S(b1-3)GlcNAc
How it was run: as §1

Gal3S(b1-4)Glc = target: Gal3S(b1-4)Glc
How it was run: as §1

[19] = target: GalNAc(b1-3)Gal(a1-4)Gal(b1-4)GlcNAc
How it was run: as §1

GalNAc3S(b1-4)GlcNAc = target: GalNAc3S(b1-4)GlcNAc
How it was run: as §1

[20] = target: GlcNAc(a1-4)Gal(b1-4)GlcNAc(b1-3)Gal(b1-4)GlcNAc(b1-3)Gal(b1-4)GlcNAc
How it was run: as §1

[21] = target: GlcNAc(b1-2)[GlcNAc(b1-4)]Man(a1-3)[GlcNAc(b1-2)Man(a1-6)]Man(b1-4)GlcNAc(b1-4)GlcNAc
How it was run: as §1

[22] = target: GlcNAc(b1-2)[GlcNAc(b1-6)]Man(a1-6)[GlcNAc(b1-4)][GlcNAc(b1-2)Man(a1-3)]Man(b1-4)GlcNAc(b1-4)GlcNAc
How it was run: as §1

[23] = target: GlcNAc(b1-3)Gal(b1-4)GlcNAc(b1-6)[Gal(b1-3)]GalNAc
How it was run: as §1

B1: cFel (Cyprinus carpio), P68512 (protein)
chain: LDCTVIDGNLKQIDAGSGSVVGVNNLNETFVLIDNVFTKISGSLKHFSVGPAGQLGVNTANNIFKYQSGGFVQLAGLLKQVDAGGDQIIAGVNMYDDIYCLNMDANNKWPSSNTPWVQINGKLKYYSCGPYSCWGVNSNDQIFIMKDVSSNVCSGSGSFINIPGLLSMIEVATDGSVFGVNSQGNLYQRTGVTRSKPDGTDWISMVACPNGHKHVSFDLGVLWLVCVDGSIRKCILTD
How did the “glycan array binding signal (z-score)” value [1] turn out when B1 was run?
The value was -0.998.

And the “glycan array binding signal (z-score)” value [2]?
The value was 0.152.

And the “glycan array binding signal (z-score)” value [3]?
The value was 3.47.

What about the “glycan array binding signal (z-score)” value (Fuc(a1-2)[Gal(a1-3)]Gal) of the same binder?
The value was 2.61.

What about the “glycan array binding signal (z-score)” value [4] of the same binder?
Its value is 0.309.

And the “glycan array binding signal (z-score)” value [5]?
Its value is 3.12.

And the “glycan array binding signal (z-score)” value [6]?
The value was 2.93.

What about the “glycan array binding signal (z-score)” value [7] of the same binder?
The value was 0.043.

And the “glycan array binding signal (z-score)” value [8]?
Its value is 0.809.

What about the “glycan array binding signal (z-score)” value [9] of the same binder?
Its value is -0.901.

What about the “glycan array binding signal (z-score)” value (Gal(b1-3)Gal) of the same binder?
Its value is -0.479.

And the “glycan array binding signal (z-score)” value [10]?
The value was -1.57.

What about the “glycan array binding signal (z-score)” value [11] of the same binder?
The value was 3.37.

And the “glycan array binding signal (z-score)” value [12]?
Its value is 0.995.

What about the “glycan array binding signal (z-score)” value (Gal(b1-4)GlcNAc(b1-2)Man) of the same binder?
Its value is 0.263.

And the “glycan array binding signal (z-score)” value [13]?
The value was 0.271.

What about the “glycan array binding signal (z-score)” value [14] of the same binder?
The value was 3.29.

And the “glycan array binding signal (z-score)” value [15]?
Its value is -0.29.

What about the “glycan array binding signal (z-score)” value [16] of the same binder?
The value was -0.084.

And the “glycan array binding signal (z-score)” value [17]?
Its value is 1.98.

And the “glycan array binding signal (z-score)” value [18]?
Its value is 1.54.

What about the “glycan array binding signal (z-score)” value (Gal3S(b1-3)GalNAc) of the same binder?
The value was -0.627.

And the “glycan array binding signal (z-score)” value (Gal3S(b1-3)GlcNAc)?
Its value is -0.636.

And the “glycan array binding signal (z-score)” value (Gal3S(b1-4)Glc)?
The value was 1.24.

What about the “glycan array binding signal (z-score)” value [19] of the same binder?
Its value is 4.96.

What about the “glycan array binding signal (z-score)” value (GalNAc3S(b1-4)GlcNAc) of the same binder?
The value was -0.547.

And the “glycan array binding signal (z-score)” value [20]?
The value was -0.344.

And the “glycan array binding signal (z-score)” value [21]?
Its value is -0.869.

And the “glycan array binding signal (z-score)” value [22]?
Its value is -0.817.

And the “glycan array binding signal (z-score)” value [23]?
Its value is 1.15.
